The results in this text go back to the supplement of paper PMC10849652.

Of roughly 7,900 targets only a part is listed; those with a hit were picked by preference. About 0.6% of all pairs of compound and target were hits. Values without a mark were called inactive.

UniProt Q9C0D3, sequence (Q9C0D3 whole entry, looked up): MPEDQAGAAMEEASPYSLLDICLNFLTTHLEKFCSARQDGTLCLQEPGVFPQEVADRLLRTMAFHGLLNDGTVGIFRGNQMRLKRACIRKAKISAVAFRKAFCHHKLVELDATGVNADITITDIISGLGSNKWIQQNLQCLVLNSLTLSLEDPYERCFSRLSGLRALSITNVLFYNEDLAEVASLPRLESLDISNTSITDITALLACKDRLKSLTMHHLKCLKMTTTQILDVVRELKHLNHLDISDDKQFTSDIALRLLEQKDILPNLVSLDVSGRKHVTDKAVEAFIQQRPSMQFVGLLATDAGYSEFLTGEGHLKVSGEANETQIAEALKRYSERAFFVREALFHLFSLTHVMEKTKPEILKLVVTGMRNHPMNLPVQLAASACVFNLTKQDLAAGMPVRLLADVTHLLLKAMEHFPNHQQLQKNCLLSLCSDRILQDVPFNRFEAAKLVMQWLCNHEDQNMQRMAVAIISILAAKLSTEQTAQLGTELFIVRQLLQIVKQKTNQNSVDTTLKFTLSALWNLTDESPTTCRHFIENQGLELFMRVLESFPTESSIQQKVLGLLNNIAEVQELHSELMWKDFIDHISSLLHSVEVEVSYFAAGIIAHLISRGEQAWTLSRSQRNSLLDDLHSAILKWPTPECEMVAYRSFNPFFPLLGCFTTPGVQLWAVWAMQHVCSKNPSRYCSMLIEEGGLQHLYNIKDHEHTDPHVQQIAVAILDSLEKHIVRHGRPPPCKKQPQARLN
UniProt P63104, sequence (P63104 whole entry, looked up): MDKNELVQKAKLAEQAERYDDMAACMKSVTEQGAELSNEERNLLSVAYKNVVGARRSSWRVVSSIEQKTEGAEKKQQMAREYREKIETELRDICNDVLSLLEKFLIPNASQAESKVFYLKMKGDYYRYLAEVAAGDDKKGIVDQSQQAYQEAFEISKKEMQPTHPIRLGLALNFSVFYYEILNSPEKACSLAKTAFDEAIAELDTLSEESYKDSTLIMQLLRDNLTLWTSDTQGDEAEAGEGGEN
UniProt P52747, sequence (P52747 whole entry, looked up): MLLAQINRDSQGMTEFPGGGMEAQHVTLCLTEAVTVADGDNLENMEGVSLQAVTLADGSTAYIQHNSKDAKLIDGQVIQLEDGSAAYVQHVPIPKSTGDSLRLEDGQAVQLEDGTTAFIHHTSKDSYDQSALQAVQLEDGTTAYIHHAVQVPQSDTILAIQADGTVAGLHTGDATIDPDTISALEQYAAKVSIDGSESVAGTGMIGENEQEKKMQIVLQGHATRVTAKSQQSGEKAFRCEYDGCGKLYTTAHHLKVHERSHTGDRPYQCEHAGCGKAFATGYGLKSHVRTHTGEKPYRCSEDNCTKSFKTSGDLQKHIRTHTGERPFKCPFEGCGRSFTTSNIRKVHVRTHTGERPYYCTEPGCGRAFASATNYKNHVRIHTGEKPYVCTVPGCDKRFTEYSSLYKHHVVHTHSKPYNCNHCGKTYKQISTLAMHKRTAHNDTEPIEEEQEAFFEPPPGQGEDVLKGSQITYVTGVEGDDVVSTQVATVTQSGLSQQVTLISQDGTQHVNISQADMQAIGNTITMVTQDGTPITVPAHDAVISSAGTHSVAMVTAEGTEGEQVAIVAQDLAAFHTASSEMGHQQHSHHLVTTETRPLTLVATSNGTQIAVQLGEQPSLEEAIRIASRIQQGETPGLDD
UniProt Q96EC8, sequence (Q96EC8 whole entry, looked up): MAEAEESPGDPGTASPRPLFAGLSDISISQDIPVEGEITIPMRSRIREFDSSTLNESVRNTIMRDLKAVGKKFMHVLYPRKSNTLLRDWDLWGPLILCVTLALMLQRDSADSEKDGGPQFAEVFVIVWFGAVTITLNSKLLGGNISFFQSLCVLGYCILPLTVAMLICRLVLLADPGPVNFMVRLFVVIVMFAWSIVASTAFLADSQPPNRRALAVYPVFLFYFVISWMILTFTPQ
UniProt Q8NB15, sequence (Q8NB15 whole entry, looked up): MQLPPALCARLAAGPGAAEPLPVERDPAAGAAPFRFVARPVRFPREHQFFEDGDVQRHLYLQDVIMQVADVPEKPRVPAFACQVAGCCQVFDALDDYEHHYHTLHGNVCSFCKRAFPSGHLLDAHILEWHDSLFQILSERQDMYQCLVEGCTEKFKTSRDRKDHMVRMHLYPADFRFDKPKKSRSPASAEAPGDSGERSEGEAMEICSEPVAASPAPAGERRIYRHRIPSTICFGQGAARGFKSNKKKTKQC
UniProt Q96NC0, sequence (Q96NC0 whole entry, looked up): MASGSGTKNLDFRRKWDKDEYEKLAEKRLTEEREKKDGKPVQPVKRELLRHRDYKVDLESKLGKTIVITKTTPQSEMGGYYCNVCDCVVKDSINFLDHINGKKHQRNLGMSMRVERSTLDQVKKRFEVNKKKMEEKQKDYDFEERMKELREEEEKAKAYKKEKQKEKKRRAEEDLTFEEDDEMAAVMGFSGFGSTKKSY
UniProt Q6FIF0, sequence (Q6FIF0 whole entry, looked up): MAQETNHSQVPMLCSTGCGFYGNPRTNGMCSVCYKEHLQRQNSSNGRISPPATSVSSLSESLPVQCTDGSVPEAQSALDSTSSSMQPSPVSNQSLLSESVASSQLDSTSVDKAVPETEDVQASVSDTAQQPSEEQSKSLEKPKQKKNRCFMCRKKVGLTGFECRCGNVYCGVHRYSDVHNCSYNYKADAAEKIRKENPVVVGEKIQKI
UniProt Q5SVZ6, sequence (Q5SVZ6 whole entry, looked up): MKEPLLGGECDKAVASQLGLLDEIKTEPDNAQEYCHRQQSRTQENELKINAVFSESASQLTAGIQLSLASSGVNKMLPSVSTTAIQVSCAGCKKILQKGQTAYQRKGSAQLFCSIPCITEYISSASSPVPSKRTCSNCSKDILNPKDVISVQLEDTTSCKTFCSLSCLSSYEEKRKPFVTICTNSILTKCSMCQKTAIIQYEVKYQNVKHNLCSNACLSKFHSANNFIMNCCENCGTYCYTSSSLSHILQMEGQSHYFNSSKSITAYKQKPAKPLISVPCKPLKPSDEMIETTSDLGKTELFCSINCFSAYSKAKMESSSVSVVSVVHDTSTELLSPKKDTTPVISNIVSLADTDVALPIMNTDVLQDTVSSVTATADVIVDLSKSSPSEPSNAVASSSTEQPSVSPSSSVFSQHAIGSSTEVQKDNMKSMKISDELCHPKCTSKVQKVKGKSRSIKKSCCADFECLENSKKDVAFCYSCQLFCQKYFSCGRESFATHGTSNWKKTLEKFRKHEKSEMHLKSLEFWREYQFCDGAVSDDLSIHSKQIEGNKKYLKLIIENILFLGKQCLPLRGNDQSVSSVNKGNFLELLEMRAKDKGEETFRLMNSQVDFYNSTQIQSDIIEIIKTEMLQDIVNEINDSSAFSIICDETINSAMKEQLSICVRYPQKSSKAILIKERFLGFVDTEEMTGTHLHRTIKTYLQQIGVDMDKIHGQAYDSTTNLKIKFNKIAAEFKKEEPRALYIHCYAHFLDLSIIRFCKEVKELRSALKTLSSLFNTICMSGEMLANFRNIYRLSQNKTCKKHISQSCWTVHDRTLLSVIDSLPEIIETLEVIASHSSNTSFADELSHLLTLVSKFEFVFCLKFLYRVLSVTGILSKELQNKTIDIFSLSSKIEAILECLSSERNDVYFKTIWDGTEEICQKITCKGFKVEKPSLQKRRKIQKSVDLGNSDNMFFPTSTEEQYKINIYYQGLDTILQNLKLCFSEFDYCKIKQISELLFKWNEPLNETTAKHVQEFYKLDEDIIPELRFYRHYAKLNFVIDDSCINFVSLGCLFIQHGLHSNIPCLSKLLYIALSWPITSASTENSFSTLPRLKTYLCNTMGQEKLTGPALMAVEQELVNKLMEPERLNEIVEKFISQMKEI
UniProt O75362, sequence (O75362 whole entry, looked up): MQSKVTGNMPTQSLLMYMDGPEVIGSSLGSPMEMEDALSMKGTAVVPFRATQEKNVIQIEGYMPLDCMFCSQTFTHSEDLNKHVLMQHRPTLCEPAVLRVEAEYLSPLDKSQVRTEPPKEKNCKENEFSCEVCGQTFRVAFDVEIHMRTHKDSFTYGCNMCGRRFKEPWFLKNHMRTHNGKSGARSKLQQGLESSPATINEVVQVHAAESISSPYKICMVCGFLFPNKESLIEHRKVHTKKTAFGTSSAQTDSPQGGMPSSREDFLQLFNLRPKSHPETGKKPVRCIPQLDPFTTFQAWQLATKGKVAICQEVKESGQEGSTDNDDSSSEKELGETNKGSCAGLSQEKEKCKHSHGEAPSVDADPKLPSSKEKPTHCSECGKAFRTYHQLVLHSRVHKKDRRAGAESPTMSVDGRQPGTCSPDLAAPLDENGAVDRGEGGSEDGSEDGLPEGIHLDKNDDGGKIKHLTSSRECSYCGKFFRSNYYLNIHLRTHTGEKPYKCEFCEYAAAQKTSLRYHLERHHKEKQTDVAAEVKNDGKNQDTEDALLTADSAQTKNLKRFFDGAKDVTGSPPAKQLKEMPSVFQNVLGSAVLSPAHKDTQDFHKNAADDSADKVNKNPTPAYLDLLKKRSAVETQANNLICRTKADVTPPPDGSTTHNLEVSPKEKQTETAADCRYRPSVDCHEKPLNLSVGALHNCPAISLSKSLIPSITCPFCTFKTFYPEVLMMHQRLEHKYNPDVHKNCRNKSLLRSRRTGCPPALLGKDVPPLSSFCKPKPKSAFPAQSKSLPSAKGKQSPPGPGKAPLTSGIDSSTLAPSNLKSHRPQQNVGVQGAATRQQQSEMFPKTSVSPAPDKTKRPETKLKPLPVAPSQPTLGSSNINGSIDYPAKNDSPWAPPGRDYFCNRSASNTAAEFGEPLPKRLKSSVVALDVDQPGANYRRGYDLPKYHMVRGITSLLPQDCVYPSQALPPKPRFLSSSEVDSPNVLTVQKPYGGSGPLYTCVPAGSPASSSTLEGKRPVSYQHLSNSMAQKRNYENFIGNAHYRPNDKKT
UniProt P62699, sequence (P62699 whole entry, looked up): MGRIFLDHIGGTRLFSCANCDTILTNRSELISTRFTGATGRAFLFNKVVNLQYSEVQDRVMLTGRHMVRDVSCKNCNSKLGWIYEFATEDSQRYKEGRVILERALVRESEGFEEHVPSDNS

Compound in the test: c1ccc([C@@H]2C[C@H]2NC2CCNCC2)cc1
Description: log2 fold change, soluble protein after heating vs DMSO (PISA); higher = thermal stabilisation; K562 cells, 10 uM, 30 min; active = over 0.2 and 3.5 SD of the protein, either way, in both replicates (recomputed). In a few lines: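 K562 cells at 2×10^6 cells/mL were given 10 μM compound for 30 min. Aliquots then went through 3 min of heating across 48°C-58°C, were pooled, and were extracted in PBS with 0.5% NP-40 at 4°C, and the supernatant after 21,000xg for 90 min was quantified by TMTpro 16plex LC-MS/MS with channel sums equalised. Thermal stability relative to control samples, from duplicates, is given as log2 fold change.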
For the target YAE1 (UniProt Q9NRH1), the log2 fold change was 0.095.

Take ZMAT2 (UniProt Q96NC0): the log2 fold change is -0.016.

In the case of ZFAND5 (UniProt O76080), the log2 fold change is 0.143.

For the target ZNF512 (UniProt Q96ME7), the log2 fold change is -0.363.

Take ZDHHC7 isoform 2 (UniProt Q9NXF8): the log2 fold change is 0.081.

For the target YBX1 (UniProt P67809), the log2 fold change is 0.052.

Turning to ZNF217 (UniProt O75362), the log2 fold change is 0.306 (active).

With ZRANB2 (UniProt O95218), the log2 fold change is 0.093.

On to ZADH2 (UniProt Q8N4Q0), for which the log2 fold change is 0.008.

ZNF511 isoform 1 (UniProt Q8NB15): the log2 fold change is 0.102.

ZC3H18 (UniProt Q86VM9): the log2 fold change is 0.047.

Regarding ZC3H8 (UniProt Q8N5P1), the log2 fold change was 0.

With ZMYM1 (UniProt Q5SVZ6), the log2 fold change was -0.011.

Turning to ZBTB21 (UniProt Q9ULJ3), the log2 fold change was 0.006.

With YIPF4 (UniProt Q9BSR8), the log2 fold change is 0.046.

In the case of YIPF5 isoform 3 (UniProt Q969M3), the log2 fold change was 0.08.

Take ZNF579 (UniProt Q8NAF0): the log2 fold change was -0.147.

As to YPEL5 (UniProt P62699), the log2 fold change is -0.081.

As for ZFP91 (UniProt Q96JP5), the log2 fold change was 0.03.

With YIPF6 (UniProt Q96EC8), the log2 fold change was 0.015.

With YOD1 (UniProt Q5VVQ6), the log2 fold change was 0.046.

As for YWHAZ (UniProt P63104), the log2 fold change is -0.025.

On to YY1 (UniProt P25490), for which the log2 fold change is 0.084.

Take ZER1 (UniProt Q7Z7L7): the log2 fold change is -0.03.

Take YES1 (UniProt P07947): the log2 fold change is -0.038.

As to ZNF143 (UniProt P52747), the log2 fold change is 0.107.

For ZDHHC20 (UniProt Q5W0Z9), the log2 fold change is 0.067.

In the case of ZDHHC5 (UniProt Q9C0B5), the log2 fold change was 0.077.

Turning to ZFAND6 (UniProt Q6FIF0), the log2 fold change was 0.004.

Turning to ZYG11B (UniProt Q9C0D3), the log2 fold change was 0.044.

ZNF277 (UniProt Q9NRM2): the log2 fold change was 0.

For YLPM1 (UniProt P49750), the log2 fold change was -0.052.

With ZC3HC1 (UniProt Q86WB0), the log2 fold change was -0.018.

On to YWHAZ (UniProt E7ESK7), for which the log2 fold change was 0.052.
